PubChem BioAssay (NCATS)
Where “and” joins values, the source holds several entries; their conditions need not be identical. Equal entries are not always repeated. Inconclusive results are not listed. Calls of active or inactive are those of the source. Unless noted, calls come from the whole dose curve; as a rule, active = well fitted curve in either direction with a large enough effect (not every such curve was filed as active); inconclusive = small, poorly fitted or top-dose-only effect, or another doubt; inactive = flat fitted curve, though single readings scatter.

How the values were obtained:
[1] = target: Cytochrome P450 1A2 (Homo sapiens) (UniProt P05177); assay: p450-cyp1a2 (AID 410; calls by dose curve; note: potency is the fitted concentration of half-maximal effect;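 for activity change, negative = inhibition: -100% = full effect of reference inhibitor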)
Cytochrome P450 1A2 (Homo sapiens), sequence (P05177 whole entry, looked up): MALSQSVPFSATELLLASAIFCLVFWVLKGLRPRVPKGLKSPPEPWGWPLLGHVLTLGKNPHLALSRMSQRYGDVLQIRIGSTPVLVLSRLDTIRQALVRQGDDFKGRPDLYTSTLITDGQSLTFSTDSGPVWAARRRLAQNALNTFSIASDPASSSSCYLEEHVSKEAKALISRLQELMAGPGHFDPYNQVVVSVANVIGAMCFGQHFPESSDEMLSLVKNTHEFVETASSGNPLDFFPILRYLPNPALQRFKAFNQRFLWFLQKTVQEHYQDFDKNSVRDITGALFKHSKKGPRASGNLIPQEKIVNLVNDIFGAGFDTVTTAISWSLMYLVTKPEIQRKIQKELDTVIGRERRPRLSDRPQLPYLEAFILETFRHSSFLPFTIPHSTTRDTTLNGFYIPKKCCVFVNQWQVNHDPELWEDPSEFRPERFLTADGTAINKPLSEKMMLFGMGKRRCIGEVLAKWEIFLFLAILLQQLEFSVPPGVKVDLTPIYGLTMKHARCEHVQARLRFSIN
Procedure, shortened: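 Human CYP1A2 (20nM) demethylated Luciferin-ME at its Km (100uM) in 100mM KPO4. After 10 min compound preincubation, NADPH regeneration ran the reaction 60 min at room temperature. Luciferin was read by luminescence, normalized to 57 uM furafylline.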

[2] = NFAT Signaling Pathway (AID 444); settings: Jurkat NFAT-bla M1, carbachol, beta-lactamase ratio, 5 h; at 7.69 µM (top of the series) unless noted;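 note: carbachol stimulus at about its EC50 of 1 µM final; % is set by controls: 0 for no effect and ±100 for the full control effect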
Procedure, shortened: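 Read-out: CCF4 FRET ratio (460 nm/530 nm) after 1 h RT dye loading, used for %activity and AC50 from titration series. Cells: Jurkat NFAT-β-lactamase/M1 line, treated with compound plus 1 uM carbachol for 5 h, 37 °C.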

[3] = Stat Signaling Pathway (AID 446); settings: ME-180 SIE beta-lactamase reporter, IL-6 stimulated, 5 h;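 note: ME-180 cervical cancer cells given 40 pM IL-6 alongside compound; SIE-controlled beta-lactamase reporter measured as 460/530 nm FRET emission ratio; % is set by controls: 0 for no effect and ±100 for the full control effect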
Procedure, shortened: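 IL-6/STAT signaling read in ME-180 cells via an SIE beta-lactamase reporter. Stimulus was 40 pM IL-6 (its AC50) for 5 hrs, so both activation and inhibition register.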

[4] = target: Glucocorticoid receptor (Homo sapiens) (UniProt P04150); assay: GR-GFP Redistribution (AID 450;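 active = compounds whose dose series gives a full or clear partial fitted curve of increased nuclear translocation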; note: potency is the fitted concentration of half-maximal effect); settings: U2OS GR-GFP nuclear translocation, laser cytometry, 2 h
Glucocorticoid receptor (Homo sapiens), sequence (P04150 whole entry, looked up, the tested form may be a part): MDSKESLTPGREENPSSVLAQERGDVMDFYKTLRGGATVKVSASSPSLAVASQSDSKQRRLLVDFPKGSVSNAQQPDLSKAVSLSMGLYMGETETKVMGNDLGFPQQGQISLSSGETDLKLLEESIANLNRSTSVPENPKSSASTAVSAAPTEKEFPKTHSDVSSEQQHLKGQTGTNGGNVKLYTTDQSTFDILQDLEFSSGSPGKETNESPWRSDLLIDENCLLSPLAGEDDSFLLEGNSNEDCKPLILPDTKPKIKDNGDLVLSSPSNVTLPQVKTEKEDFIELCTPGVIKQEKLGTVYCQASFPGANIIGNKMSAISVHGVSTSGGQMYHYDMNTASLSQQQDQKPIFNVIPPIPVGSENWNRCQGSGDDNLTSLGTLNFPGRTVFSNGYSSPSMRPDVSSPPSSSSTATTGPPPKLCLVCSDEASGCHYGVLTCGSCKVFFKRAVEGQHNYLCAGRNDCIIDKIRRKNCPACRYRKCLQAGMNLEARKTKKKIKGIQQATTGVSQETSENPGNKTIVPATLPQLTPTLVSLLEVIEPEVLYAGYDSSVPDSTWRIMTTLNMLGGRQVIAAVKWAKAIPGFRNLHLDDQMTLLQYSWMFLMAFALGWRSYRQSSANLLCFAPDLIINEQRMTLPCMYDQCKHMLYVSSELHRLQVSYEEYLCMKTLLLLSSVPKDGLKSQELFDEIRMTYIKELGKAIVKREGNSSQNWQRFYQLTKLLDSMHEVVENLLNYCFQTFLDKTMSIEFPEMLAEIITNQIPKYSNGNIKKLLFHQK

[5] = target: Glucocorticoid receptor (Homo sapiens) (UniProt P04150); assay: GR-EFC Redistribution (AID 451; calls by dose curve; note: potency is the fitted concentration of half-maximal effect); settings: CHO-K1 GR-EFC translocation, beta-gal luminescence, 2 h
Procedure, shortened: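 Translocation of GR-ED fusion to nuclear EA restores b-gal, read by luminescence after 1 h room-temperature detection. Engineered CHO-K1 biosensor cells, 1,000/well, exposed 2 h at 37 C to titrations up to 46 uM final.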

[6] = target: Mitogen-activated protein kinase 10 (Mus musculus) (UniProt Q61831); assay: JNK3 AlphaScreen Assay (AID 530);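 note: kinase came from lysate of stimulated human HepG2 cells; signal reports phosphorylation of biotinylated GST-cJun 1-79 at Ser73 with 10 µM ATP; % is set by controls: 0 for no effect and ±100 for the full control effect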
Procedure, shortened: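 Room-temperature AlphaScreen kinase assay; pre-activated HepG2 lysate as JNK3 source, biotin-GST-cJun(1-79) substrate, 10 uM ATP, compound 15 min preincubation.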

[7] = target: Cytochrome P450 3A4 (Homo sapiens) (UniProt P08684); assay: qHTS Assay for Activators of Cytochrome P450 3A4 (AID 885; active = well fitted curve in the direction sought with a large enough effect; an effect the other way counts as inactive or inconclusive; note: nearly all actives have a fitted effect of over 65% in size)
Cytochrome P450 3A4 (Homo sapiens), sequence (P08684 whole entry, looked up): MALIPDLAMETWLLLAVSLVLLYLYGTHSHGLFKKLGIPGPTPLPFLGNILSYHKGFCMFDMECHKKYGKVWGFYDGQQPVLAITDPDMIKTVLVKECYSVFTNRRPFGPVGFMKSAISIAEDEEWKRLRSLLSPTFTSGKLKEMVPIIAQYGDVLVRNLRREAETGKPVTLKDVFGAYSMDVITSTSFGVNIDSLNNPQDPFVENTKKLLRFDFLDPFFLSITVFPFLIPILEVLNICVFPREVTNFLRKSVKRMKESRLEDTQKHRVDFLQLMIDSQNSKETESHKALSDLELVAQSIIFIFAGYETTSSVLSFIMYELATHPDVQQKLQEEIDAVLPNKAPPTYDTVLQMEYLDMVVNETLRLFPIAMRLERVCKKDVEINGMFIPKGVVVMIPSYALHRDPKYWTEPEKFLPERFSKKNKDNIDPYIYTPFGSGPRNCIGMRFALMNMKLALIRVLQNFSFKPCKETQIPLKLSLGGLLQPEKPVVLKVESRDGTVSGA
Procedure, shortened: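 Quantitative HTS format: compounds preincubated with 20nM human CYP3A4 and Luciferin-PPXE substrate at KM, reaction started by NADPH regeneration, stopped after 60 min, luciferase luminescence read 20 min later.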

[8] = target: Cytochrome P450 2D6 (Homo sapiens) (UniProt P10635); assay: qHTS Assay for Inhibitors and Substrates of Cytochrome P450 2D6 (AID 891; active = well fitted curve in the direction sought with a large enough effect; an effect the other way counts as inactive or inconclusive; note: potency is the fitted concentration of half-maximal effect; nearly all actives have a fitted effect of over 60% in size)
Cytochrome P450 2D6 (Homo sapiens), sequence (P10635 whole entry, looked up): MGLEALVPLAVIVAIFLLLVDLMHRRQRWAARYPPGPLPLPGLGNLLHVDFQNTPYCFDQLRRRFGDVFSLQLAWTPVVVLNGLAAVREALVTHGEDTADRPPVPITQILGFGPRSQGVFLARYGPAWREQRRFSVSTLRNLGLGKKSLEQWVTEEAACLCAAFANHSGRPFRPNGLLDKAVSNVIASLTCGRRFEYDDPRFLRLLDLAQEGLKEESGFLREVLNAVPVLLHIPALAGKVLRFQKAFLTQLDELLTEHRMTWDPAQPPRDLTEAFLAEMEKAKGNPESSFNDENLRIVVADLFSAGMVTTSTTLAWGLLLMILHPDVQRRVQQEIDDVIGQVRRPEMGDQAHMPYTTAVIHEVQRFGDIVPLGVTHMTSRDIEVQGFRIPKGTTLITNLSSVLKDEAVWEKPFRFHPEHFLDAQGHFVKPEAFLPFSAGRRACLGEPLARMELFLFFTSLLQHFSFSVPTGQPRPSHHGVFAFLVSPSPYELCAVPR
Procedure, shortened: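 Human CYP2D6 (5 nM) with 30 uM Luciferin-ME EGE (at Km) in 100 mM KPO4, compound preincubated 10 min, then NADPH regeneration system for 60 min at room temperature. Luciferin read by luminescence; normalized to 1.43 uM quinidine.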

[9] = qHTS Assay for Lipid Storage Modulators (AID 1519; calls by dose curve); settings: Drosophila S3 cells, BODIPY lipid droplet/cell ratio, laser cytometry, cells loaded with oleic acid
Procedure, shortened: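 Cells seeded at 5,000 per well were treated with compounds over a concentration series and loaded with oleic acid (400 uM, as added). Lipid droplet fluorescence (488 nm excitation, 500-530 nm channel) was read by laser-scanning cytometry and normalized to 20 uM Triacsin C.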

[10] = target: Ubiquitin carboxyl-terminal hydrolase 1 (Homo sapiens) (UniProt O94782); assay: Inhibitors of USP1/UAF1: Pilot qHTS (AID 504865; active = well fitted curve in the direction sought with a large enough effect; an effect the other way counts as inactive or inconclusive;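 note: rhodamine fluorescence freed from ubiquitin-rhodamine substrate followed over time; top concentration of the series differs between compounds; % is set by controls: 0 for no effect and ±100 for the full control effect; nearly all actives have a fitted effect of over 35% in size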)
Ubiquitin carboxyl-terminal hydrolase 1 (Homo sapiens), sequence (O94782 whole entry, looked up): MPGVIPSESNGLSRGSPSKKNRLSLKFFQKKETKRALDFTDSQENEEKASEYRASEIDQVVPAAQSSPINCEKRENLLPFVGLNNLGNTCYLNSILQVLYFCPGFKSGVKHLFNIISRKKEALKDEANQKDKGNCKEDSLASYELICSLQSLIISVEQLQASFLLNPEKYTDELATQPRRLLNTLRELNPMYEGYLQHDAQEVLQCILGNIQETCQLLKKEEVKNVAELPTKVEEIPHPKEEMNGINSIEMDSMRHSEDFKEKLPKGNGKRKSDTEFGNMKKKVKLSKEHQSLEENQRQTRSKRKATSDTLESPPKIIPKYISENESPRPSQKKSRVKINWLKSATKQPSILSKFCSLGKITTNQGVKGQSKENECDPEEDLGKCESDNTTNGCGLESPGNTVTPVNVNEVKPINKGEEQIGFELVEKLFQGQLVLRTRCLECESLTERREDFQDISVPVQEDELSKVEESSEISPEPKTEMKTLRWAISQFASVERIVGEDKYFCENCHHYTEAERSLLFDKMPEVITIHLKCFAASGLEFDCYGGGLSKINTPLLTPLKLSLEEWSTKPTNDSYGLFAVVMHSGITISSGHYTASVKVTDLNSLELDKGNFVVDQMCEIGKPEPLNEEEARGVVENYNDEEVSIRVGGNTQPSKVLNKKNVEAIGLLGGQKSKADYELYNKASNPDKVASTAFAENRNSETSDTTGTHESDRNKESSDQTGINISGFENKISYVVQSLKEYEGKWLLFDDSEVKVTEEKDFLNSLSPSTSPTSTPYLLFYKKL
Procedure, shortened: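 USP1/UAF1 complex (1nM) preincubated with compound 15 min at room temperature, then Ub-Rho substrate (150nM final) added. Fluorescence read kinetically at 480/540 nm, 6 reads every 60 seconds. Buffer: 50mM HEPES pH 7.8, 0.5mM EDTA, 0.1 mg/ml BSA, 1mM TCEP, 0.01% Tween-20.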

[11] = AP1 Signaling Pathway (AID 357); settings: ME-180 AP-1-bla reporter, EGF-induced, beta-lactamase ratio, 5 h;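 note: ME-180 reporter cells stimulated with EGF at its EC50 level; % is set by controls: 0 for no effect and ±100 for the full control effect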
Procedure, shortened: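 Modulation of EGF-driven AP-1 transcription was assessed with a beta-lactamase reporter in ME-180 cells. Compound and EC50 EGF were co-incubated 5 hours at 37 °C before 2.5-hour CCF4 loading at room temperature and dual-emission reading.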

[12] = target: ATP-dependent 6-phosphofructokinase (Trypanosoma brucei brucei) (UniProt O15648); assay: qHTS Assay to Find Inhibitors of T. brucei phosphofructokinase: hit validation (AID 492961; active = well fitted curve in the direction sought with a large enough effect; an effect the other way counts as inactive or inconclusive)
ATP-dependent 6-phosphofructokinase (Trypanosoma brucei brucei), sequence (O15648 whole entry, looked up): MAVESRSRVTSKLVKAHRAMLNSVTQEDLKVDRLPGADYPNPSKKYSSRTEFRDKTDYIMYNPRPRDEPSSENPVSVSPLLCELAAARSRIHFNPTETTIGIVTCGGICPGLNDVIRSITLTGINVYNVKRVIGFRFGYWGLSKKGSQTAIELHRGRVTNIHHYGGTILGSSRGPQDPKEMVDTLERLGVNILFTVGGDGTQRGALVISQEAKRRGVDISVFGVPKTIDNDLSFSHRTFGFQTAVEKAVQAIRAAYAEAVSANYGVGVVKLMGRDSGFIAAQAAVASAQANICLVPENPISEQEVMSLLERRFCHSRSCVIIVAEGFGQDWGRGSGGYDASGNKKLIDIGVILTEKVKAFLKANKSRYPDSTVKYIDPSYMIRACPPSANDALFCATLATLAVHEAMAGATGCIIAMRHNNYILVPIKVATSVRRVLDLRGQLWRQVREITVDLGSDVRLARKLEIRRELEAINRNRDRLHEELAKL
Procedure, shortened: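 ADP-Glo luminescence read-out of ADP formed by 1.25 nM PFK from 0.1 mM ATP and 0.5 mM F6P (TEA pH 8.0, 45 min, RT). Compounds titrated; activity normalized to no-enzyme and full-enzyme controls.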

[13] = qHTS profiling for inhibitors of Plasmodium falciparum proliferation (AID 504749; active = well fitted curve in the direction sought with a large enough effect; an effect the other way counts as inactive or inconclusive;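 note: 0% = DMSO vehicle and full inhibition = artemisinin control; nearly all actives have a fitted effect of over 60% in size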); settings: P. falciparum in erythrocytes, SYBR Green DNA, 72 h, at 28.7 µM (top of the series)
Procedure, shortened: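 Three-day growth assay of blood-stage parasites in erythrocytes (0.3% parasitemia, 2.5% hematocrit) at 37 C, 5% CO2, quantified by SYBR Green DNA staining after overnight detergent lysis.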

[14] = qHTS Assay for Identification of Small Molecule Agonists for Hypoxia Response Element Signaling Pathway (AID 914; active = well fitted activation curve with a large enough effect in the signal ratio, with a control signal flat, not every such curve was filed as active; the % refers to the signal ratio; note: % of control where 0% means no effect); settings: ME-180 (cervical carcinoma) HRE-bla reporter, beta-lactamase ratio, CoCl2, 17 h; activation: stronger effect = higher value
Procedure, shortened: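 Cells were plated overnight, pin-dosed with compound in a titration series, co-stimulated with EC50 CoCl2 and incubated 17 hours at 37 degrees Celsius. CCF4 substrate was then loaded, and AC50 values came from the 460nm/530nm ratio.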

[15] = target: Lysosomal acid glucosylceramidase (Homo sapiens) (UniProt P04062); assay: Glucocerebrosidase-p2 (AID 348; in the data active = potency below about 10 µM; note: potency is the fitted concentration of half-maximal effect); settings: purified GBA, blue fluorogenic substrate, 40 min
Lysosomal acid glucosylceramidase (Homo sapiens), sequence (P04062 whole entry, looked up): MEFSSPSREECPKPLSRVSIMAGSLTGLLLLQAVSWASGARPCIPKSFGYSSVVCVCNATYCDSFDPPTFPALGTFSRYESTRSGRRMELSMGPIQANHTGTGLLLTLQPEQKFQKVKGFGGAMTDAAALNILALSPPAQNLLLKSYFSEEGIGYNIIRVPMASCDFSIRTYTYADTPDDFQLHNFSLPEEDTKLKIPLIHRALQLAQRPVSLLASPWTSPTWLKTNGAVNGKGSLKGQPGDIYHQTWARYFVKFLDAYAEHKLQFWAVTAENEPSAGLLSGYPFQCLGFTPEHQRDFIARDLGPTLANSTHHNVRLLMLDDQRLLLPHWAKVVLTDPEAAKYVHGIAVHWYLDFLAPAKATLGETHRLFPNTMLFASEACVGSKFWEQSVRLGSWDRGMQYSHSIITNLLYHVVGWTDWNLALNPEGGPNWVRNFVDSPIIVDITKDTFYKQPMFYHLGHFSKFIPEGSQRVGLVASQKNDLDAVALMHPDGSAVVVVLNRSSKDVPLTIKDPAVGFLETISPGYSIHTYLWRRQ
Procedure, shortened: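 Compounds titrated from 0.6 nM upwards against 0.2 nM enzyme in pH 5.9 citric acid/KH2PO4, taurocholate, tween-20; blue fluorogenic substrate 80 uM, 40 min room temperature, stopped and read Ex 365/Em 440 for AC50.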

[16] = target: 3',5'-cyclic-AMP phosphodiesterase 4B (Homo sapiens) (UniProt Q07343); assay: qHTS Assay for Inhibitors of PDE-IV (AID 607; active = well fitted activation curve with a large enough effect in the main read-out, with a control signal flat, not every such curve was filed as active; note: % of control where 0% means no effect)
3',5'-cyclic-AMP phosphodiesterase 4B (Homo sapiens), sequence (Q07343 whole entry, looked up): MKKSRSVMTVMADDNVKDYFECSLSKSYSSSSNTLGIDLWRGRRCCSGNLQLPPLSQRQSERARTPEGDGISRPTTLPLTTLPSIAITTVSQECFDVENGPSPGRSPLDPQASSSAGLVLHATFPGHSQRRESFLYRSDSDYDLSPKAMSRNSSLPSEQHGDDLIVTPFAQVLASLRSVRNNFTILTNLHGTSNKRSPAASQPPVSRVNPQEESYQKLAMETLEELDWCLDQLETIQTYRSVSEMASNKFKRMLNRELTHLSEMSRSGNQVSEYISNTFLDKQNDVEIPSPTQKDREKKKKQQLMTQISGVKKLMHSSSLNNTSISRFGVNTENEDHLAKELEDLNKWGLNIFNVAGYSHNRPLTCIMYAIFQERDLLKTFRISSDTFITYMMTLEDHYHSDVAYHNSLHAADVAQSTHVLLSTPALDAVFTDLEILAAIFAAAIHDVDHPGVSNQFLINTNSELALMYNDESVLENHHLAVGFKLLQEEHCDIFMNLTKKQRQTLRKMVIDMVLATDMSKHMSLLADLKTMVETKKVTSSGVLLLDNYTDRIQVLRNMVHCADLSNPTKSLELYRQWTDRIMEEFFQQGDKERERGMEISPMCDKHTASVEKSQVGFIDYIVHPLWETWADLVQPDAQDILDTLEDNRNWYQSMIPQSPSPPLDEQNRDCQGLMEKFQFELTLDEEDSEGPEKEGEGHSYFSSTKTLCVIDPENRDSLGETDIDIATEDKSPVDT
Procedure, shortened: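 Live HEK293 cells with a modified cyclic nucleotide-gated (CNG) channel report intracellular cAMP via membrane-potential dye fluorescence (ex 535/em 590 nm). Endogenous PDE-IV was targeted. Compounds were tested at up to 22.9 uM final; RO 20-1724 100 uM served as control.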

[17] = at 7.69 µM (top of the series) unless noted
[18] = measured here: cell count channel max response
[19] = measured here: lipid channel max response

COc1ccccc1CNc1ncnc2ccc(-c3ccoc3)cc12
4.99%: max response [9, 19]
20%: max response [9, 18]
inactive: activity change, negative = inhibition [2] -7.72% | activity, negative = inhibition [3, 17] -21.5% | Potency [4] > 46 µM | Potency [5] > 46 µM | Potency [6] | Potency [7] | activity change, negative = inhibition ([9]; at 57.5 µM (top of the series)) -10.7% | Potency [10]
active: Potency [1] 2.51 µM | Potency [8] 3.16 µM

CN1CCCC[C@@H]1CCN1c2ccccc2Sc2ccc(S(C)=O)cc21 (some centres not stated)
inactive: activity change, negative = inhibition ([11]; at 7.69 µM (top of the series)) -6.82% | activity change, negative = inhibition ([11]; at 17.2 µM (top of the series)) 10.1% | activity, negative = inhibition ([3]; at 7.69 µM (top of the series)) 0.0805% | activity, negative = inhibition ([3]; at 17.2 µM (top of the series)) -1.79% | activity change, negative = inhibition ([9]; at 25.7 µM (top of the series)) -3.11% | outcome [12] | activity, negative = inhibition ([13]; parasite line A) 1.72% | activity, negative = inhibition ([13]; parasite line B) 1.85%

CN1[C@@H]2CC[C@H]1CC(OC(=O)[C@@H](O)c1ccccc1)C2 (some centres not stated)
inactive: activity change, negative = inhibition ([11]; at 7.69 µM (top of the series)) 9.45% | activity change, negative = inhibition ([11]; at 17.2 µM (top of the series)) -8.08% | activity change, negative = inhibition ([11]; at 38 µM (top of the series)) -8.54% | activity, negative = inhibition ([3]; at 7.69 µM (top of the series)) -3.56% | activity, negative = inhibition ([3]; at 17.2 µM (top of the series)) 8.85% | activity change, negative = inhibition ([9]; at 25.7 µM (top of the series)) 2.61% | outcome [12] | activity, negative = inhibition ([13]; parasite line A) -3.65% and -0.465% | activity, negative = inhibition ([13]; parasite line B) 7.89% and -12.1%

COc1ccccc1CNc1ccnc(-c2ccccc2C(F)(F)F)n1
inactive: activation [14] -5.47%

FC(F)(F)c1cc(CN2CCC3(CCNCC3)CC2)cc(C(F)(F)F)c1
-8.05%: max response [9, 18]
-9.72%: max response [9, 19]
inactive: Potency [15] > 11.4 µM | activity change, negative = inhibition [11, 17] 3.22% | Potency [1] | activity change, negative = inhibition [2] 9.54% | activity, negative = inhibition [3, 17] 1.83% | Potency [5] > 46 µM | Potency [6] | Potency [16] | Potency [7] | activity change, negative = inhibition ([9]; at 57.5 µM (top of the series)) -1.92%
